Rows were chosen to be rich in hits. Some 2.5% of all compounds tested hit in one or more screens of this group.
Bst PK mod = pyruvate kinase (B. stearothermophilus) modulation. Potency, µM. AID 361. purified pyruvate kinase, luminescence ATP production; ribose 5-phosphate activator present at AC10. 51,000 compounds, 1.2% hits; in the data active means potency below about 11 µM; inconclusive means mostly about 12 µM to 25 µM;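 the screen sought inhibitors and activators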;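 further: scaled between full activation by ribose 5 phosphate and full inhibition by luteolin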
Luciferase inh = inhibitors of firefly luciferase | purified firefly luciferase, luminescence, 8 min | 72,000 compounds, 2.2% hits | P08659 | Potency, µM (titrated, usually from 57.1 µM), for inactives: top-dose activity change, negative = inhibition, usual class: inhibitors; active means well fitted inhibition curve with a large enough effect; inconclusive means small, poorly fitted or top-dose-only effect; further: nearly all actives have a fitted effect of over 40% in size
Target sequence (P08659 whole entry, looked up): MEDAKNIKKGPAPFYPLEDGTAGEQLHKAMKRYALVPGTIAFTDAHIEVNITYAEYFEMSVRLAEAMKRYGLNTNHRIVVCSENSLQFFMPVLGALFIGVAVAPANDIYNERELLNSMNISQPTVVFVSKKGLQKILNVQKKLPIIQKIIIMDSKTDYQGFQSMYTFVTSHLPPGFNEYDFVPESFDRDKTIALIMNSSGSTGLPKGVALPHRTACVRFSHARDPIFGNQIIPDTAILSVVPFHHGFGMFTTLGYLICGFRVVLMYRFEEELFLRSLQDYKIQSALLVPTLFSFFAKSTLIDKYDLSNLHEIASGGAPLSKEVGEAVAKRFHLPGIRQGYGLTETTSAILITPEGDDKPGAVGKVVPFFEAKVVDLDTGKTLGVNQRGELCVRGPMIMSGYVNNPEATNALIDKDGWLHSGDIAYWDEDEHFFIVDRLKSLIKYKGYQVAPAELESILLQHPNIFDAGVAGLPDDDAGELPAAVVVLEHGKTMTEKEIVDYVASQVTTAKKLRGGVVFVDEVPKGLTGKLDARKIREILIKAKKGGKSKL
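Luminescence read-out after 8 min at room temperature; enzyme reaction used luciferin plus 10 uM ATP (linear range) in imidazole buffer pH 7.2 with KCl, MgCl2, Tween 20 and BSA. Each sample was run as a titration.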
* = called active by the depositor; i = inactive; ? = inconclusive; / = no result shown; [ ] = dose if it differs, or a comment. Unless noted, on the % scale 0 is the no-effect control and ±100 the full control effect; potency means the concentration at half of the fitted maximal effect.

SMILES	Bst PK mod	Luciferase inh
Cc1cccc(OCC(=O)Nc2cc(C)ccc2O)c1	>57	-4%
C=CCOC(=O)C(C#N)c1nc2ccccc2nc1N1CCC(C(=O)OCC)CC1 (centres undefined)	i	3%[25.5 µM]
O=S(=O)(c1ccccc1S(=O)(=O)N1CCCCC1)N1CCCCC1	>57	4%
CC1=C(C#N)C(C)C2=C(CC(C)(C)CC2=O)N1 (centres undefined)	/	4%
CN(CP(=O)(O)C(O)c1ccccc1)S(C)(=O)=O (centres undefined)	/	-5%
O=C(Nc1ccc2nc(-c3ccc(Br)o3)[nH]c2c1)c1ccco1	10*	10µM*
Cn1cc(SCC(=O)NCc2ccc3c(c2)OCO3)c2ccccc21	/	-10%
Cn1c(SCC(=O)N2CCCCC2)nnc1-c1ccc(S(=O)(=O)N2CCOCC2)cc1	>57	2%
COc1cc(CCC(=O)N2CCN(c3ccc(N4CCOCC4)nn3)CC2)cc(OC)c1OC	/	0%
COc1ccccc1Nc1nnc(SCC(=O)N2CCCC2)s1	>57	-5%
CSc1nc2ccc(NC(=O)C3CCCO3)cc2s1 (centres undefined)	i	25µM*
O=C(c1ccc2c(c1)OCCCO2)c1cccs1	/	13µM*
COc1ccc2cc(C(=O)OC(C)C)sc(=O)c2c1OC	>57	-6%
Cc1nc2ccc(CCO)cc2s1	>57	0%
COc1ncc2nc(-c3cc(F)cc(F)c3)c(=O)n(Cc3cccs3)c2n1	/	1%[11.4 µM]
CCOc1ncccc1C(=O)Oc1ccc2c(c1)OCO2	>57	1%
Cc1ccc(-c2cc(-c3nnc(SCC(=O)N(C)CCC#N)n3N)c3ccccc3n2)cc1	i	13µM*
COC(=O)c1ccc(CSc2nc(N)cc(N)n2)cc1	>57	-20%
Cc1ccc(Cn2nnnc2CN2CCC(O)(c3ccccc3F)CC2)cc1	>57	0%
CC(=O)Nc1nonc1NC(=O)CSc1ccccn1	>57	2%
O=C(Cn1nnc(-c2ccc(CN3CCOCC3)cc2)n1)N1CCCc2ccccc21	5.6*	-1%
CC(C)(C)c1csc(NC(=O)c2ccc(Cl)s2)n1	i	16µM*
O=C(O)/C=C/c1ccc(O)c(O)c1	>11	-2%[25.5 µM]
Cc1cc(C)cc(N2C(=O)N(c3ccccc3C)C3CS(=O)(=O)CC32)c1 (centres undefined)	>57	-2%
CCOC(=O)C1CCN(c2nc3ccccc3nc2C(C#N)C(=O)OCCOC)CC1 (centres undefined)	2.3*	0%[25.5 µM]
SMILES	Bst PK mod	Luciferase inh
COc1ccc(OC)c2[nH]c(=O)c(CCNS(=O)(=O)c3ccc(C)cc3)cc12	2.3*	4%
COc1ccc(C(=O)Nc2ccc(C)cn2)c(OC)c1	0.33*	0.25µM*
CCc1nnc(NC(=O)CSc2nnc(-c3ccccc3O)n2-c2ccc(C)cc2)s1	>57	3%
O=C(Nc1ccccc1O)c1ccc(Cl)cc1	/	16µM*
CCc1ccccc1N(CC)C(=O)c1cn(CC)c(=O)c2cc(OC)c(OC)cc12	>57	2%
CCCc1cc(C(=O)Nc2nccs2)cs1	?	7.9µM*
COc1cc(OC)cc(-c2nc3cc(C)ccc3o2)c1	i	16µM*
CCOC(=O)c1sc(NC(=O)c2ccco2)nc1C	/	-7%
O=C(CSc1nnnn1Cc1ccccc1)Nc1ccc2c(c1)OCCO2	>57	-4%
COc1cc(C(=O)Nc2nc3ccccc3[nH]2)cc(OC)c1OC	/	-20%
Cc1cccc(NC(=O)c2sc(NC(=O)c3ccco3)c(C#N)c2C)c1C	>57	0%
COc1cccc(-c2nn(-c3ccccc3)cc2CO)c1	/	-26%
CCc1ccccc1NC(=O)CSc1nnc([C@@H](N)Cc2ccccc2)o1	>57	-1%
CCOc1ccc(CNC(=O)NS(=O)(=O)c2ccc(OC)cc2)cc1	>57	2%
Cc1cc(C)c(S(=O)(=O)Nc2cccc(C(F)(F)F)c2)c(C)c1	/	3%
O=C(/C=C\Nc1ccc2c(c1)OCO2)c1ccccn1	/	0.63µM*
Clc1ccc(OCc2nc(-c3ccccn3)n[nH]2)cc1	/	-3%
CN(C)c1ncc2nc(-c3cccc(C#N)c3)c(=O)n(C)c2n1	/	0%[11.4 µM]
COCCN(CCOC)S(=O)(=O)c1ccc(C(=O)Nc2nc(C)c(C(C)=O)s2)cc1	>57	-2%
CCOc1ccc(OCc2cccc(C(=O)O)c2)cc1	0.76*	0.79µM*
O=C1c2cccc3c(Cl)ccc(c23)C(=O)N1O	5.1*	0%
CN(C)c1ccc(N/C=C/C(=O)c2ccc(F)cc2)cc1	?	0.63µM*
Nc1nncn1C(=O)c1c(Cl)cccc1Cl	?	-2%
COc1ccc(CC(=O)Nc2ccc(-c3noc(-c4cccc(OC)c4)n3)cc2)cc1	>57	0%
Cc1c(Cl)cccc1NC(=O)CCCCCN1C(=O)CCC1=O	>57	3%
SMILES	Bst PK mod	Luciferase inh
CCOc1ccc(CCNC(=O)CN2CCN(Cc3ccc(F)cc3)C2=O)cc1OCC	>57	0%
O=C(Nc1ccc2c(c1)nc1n2CCSC1)c1ccccc1	?	10µM*
COc1ccc2[nH]c3c(c2c1)CCn1c-3nc2ccccc2c1=O	0.2*	0.63µM*
Cc1ccc2c(c1)C(N1CCCC1=O)CC(c1ccco1)N2 (centres undefined)	?	10µM*
Cc1ccccc1NC(=O)NCCN1C(=O)C2C3C=CC(C3)C2C1=O (centres undefined)	/	1%
CCOC(=O)c1[nH]c2ccc(OCC)cc2c1NC(=O)CN1CCCC(C)C1 (centres undefined)	i	4%
COc1ccc(CCNC(=O)c2ccc3nc(-c4ccco4)c(-c4ccco4)nc3c2)cc1OC	>57	-9%
COc1ccc(-c2noc(-c3ccc(Cl)cc3)n2)cc1	5.4*	?
COc1ccc(CCNS(=O)(=O)c2ccc3oc(C(=O)O)c(C)c3c2)cc1OC	>57	2%
Oc1ccccc1C1Nc2cccc3cccc(c23)N1	3.6*	-10%
COc1ccccc1NC(=O)Cn1nnc(C(=O)Nc2ccccc2)c1N	>57	-3%
O=C(NCCCN1CCOCC1)c1cc(-c2ccccc2)on1	>57	2%
Cc1ccc(-n2c(O)cnc2Nc2nc(C)cc(C)n2)cc1	>57	3%
Cc1ccc(C)c(OCC(=O)Nc2ccc3c(c2)OCO3)c1	>57	-16%
CN(C)c1ccc(Nc2nc(-c3cccnc3)cs2)cc1	/	0.63µM*
CCOC(=O)c1c(C)nc2ccccn12	>11	0%
c1ccc2c(c1)nnn1c3ccccc3nc21	/	13µM*
Cc1cc(Nc2cc(F)ccc2C)n2nc(C)nc2n1	/	3%
CCOC(=O)Cc1nc2ccccc2[nH]1	>57	-1%
COc1ccc(CCNC(=O)c2cnn3ccccc23)c(OC)c1OC	/	-11%
Cc1ccc2nc(-c3ccc(S(=O)(=O)N4CCOCC4)cc3)cn2c1	>57	1%
COc1ccc(C(C(O)C(=O)c2c[nH]c3ccccc23)N2CCN(c3ccc(OC)cc3)CC2)cc1 (centres undefined)	>57	1%
Cc1cc2n(n1)C(c1sccc1C)Nc1ccccc1-2 (centres undefined)	>11	-29%
CC(=O)Nc1ccc(-c2nc(C)c(C(C)=O)n2O)cc1	6.6*	-24%
CCOC(=O)c1ccc(NCc2nc3ccccc3[nH]2)cc1	/	16µM*
CNC(=O)CN(c1cccc2ccccc12)S(C)(=O)=O	?	-1%
CCCS(=O)(=O)NCc1cn2cccc(C)c2n1	>57	0%
c1cncc(-c2nnc3sc(-c4ccco4)nn23)c1	>26	-2%[25.5 µM]

Screens deposited in PubChem by National Center for Advancing Translational Sciences (NCATS).
